# Measurements taken from ChEMBL document CHEMBL4513216, “Probing the Open Global Health Chemical Diversity Library for Multistage-Active Starting Points for Next-Generation Antimalarials” (ACS Infect Dis, 2020).
# The campaign covered roughly 69,000 compounds. About 8,600 (12%) showed an effect of 50% or more. Shown is part of a subset that was picked to be rich in strong results.
# System: Plasmodium berghei
# Test: Screen against P. berghei liver stage (PbLuc), transformed with Luciferase, at 10uM
# Assay type: functional, HepG2
# Settings: tested at 10 uM
row,Compound,INHIBITION
1,Cc1nc(-c2ccccc2)cc(C2CCNCC2)n1,-25.3%
2,CC(=O)NCC(=O)N1Cc2cnc(CC(C)C)nc2C1,60.3%
3,CCS(=O)(=O)N1CCC(C(=O)NC(Cc2ccsc2)c2nccs2)CC1 (stereo not drawn),59%
4,Cc1nc(CN2C[C@@H]3CN(C(=O)[C@H]4CCCO4)C[C@@H]3C2=O)cs1,19.4%
5,CCc1ncnc2c1CCN(Cc1ccc3c(c1)OCO3)CC2,-6.39%
6,CNc1nc(C(=O)N2C[C@@H]3CC[C@H]2CN(C2CCOCC2)C3)cs1,12.8%
7,CN1CCCC(C(=O)N2CCC(Oc3ccccn3)CC2)C1 (stereo not drawn),25.3%
8,CCc1ccc(C(C)NC(=O)c2ccc(CS(C)(=O)=O)o2)cc1 (stereo not drawn),50.8%
9,Cc1cccc(C)c1NC(=O)c1cccc(N(C)S(C)(=O)=O)c1C,16.1%
10,CC(C)Sc1ncccc1C(=O)NCc1cccc(N(C)C)c1,19.6%
11,CC(=O)Nc1ncc(-c2ccc(C)cc2)[nH]1,45.5%
12,Cc1ccc(N2CCC3(CCC(=O)N3Cc3ccncc3)CC2)nn1,3.17%
13,COCCNC(=O)C1CN(Cc2csc(C)n2)Cc2ccnn2C1 (stereo not drawn),62.5%
14,O=C(Cc1ccc2c(c1)OCCO2)N1CCN(c2cnccn2)CC1,-5.25%
15,CC(NC(=O)c1cccc[n+]1[O-])C1CC1 (stereo not drawn),9%
16,Cc1cc(C)n(-c2ccc(C(=O)NCC(c3cccs3)N(C)C)cc2)n1 (stereo not drawn),30%
17,CCN1CCC(NC(=O)CNC(C)Cn2cccn2)CC1 (stereo not drawn),88.6%
18,CN(CC1CCCO1)c1nc(-c2cccnc2)nc2c1CCNCC2 (stereo not drawn),7.43%
19,CS(=O)(=O)N1CCN(c2cc(-n3cccc3)ncn2)CC1,38.3%
20,CCCc1noc(CCC(=O)Nc2cc(C(F)(F)F)c[nH]c2=O)n1,52.2%
21,Cc1ccc(CN2CCc3c(nc4cc(C5CC5)nn4c3O)C2)s1,44.3%
22,CC(c1ccccn1)N(C)Cc1ccc(-n2cncn2)cc1 (stereo not drawn),28.5%

row,Compound,INHIBITION
1,CC(c1nnc(-c2cccs2)o1)N1CCc2cncnc2C1 (stereo not drawn),-18.5%
2,COc1c(C)cnc(CN2CCOC(Cn3cncn3)C2)c1C (stereo not drawn),2.97%
3,CC(=O)NCCNc1nc(-c2ccccn2)nc2c1c(C)nn2C,39.1%
4,CN1CCC(Cc2cc(Nc3ncccn3)ncn2)CC1,62.6%
5,CC1CCN(C(=O)C2CCN(c3ccc(Cl)cc3C#N)CC2)CC1,41%
6,Cc1cccc(NC(=O)c2csc(NCC(C)C)n2)n1,-27.5%
7,Cc1cnc(CCN(C)C(=O)c2ccc(O)nc2C)s1,60.2%
8,Cc1nc(C(C)C)ncc1C(=O)N1CCCC(N2CCCC2)C1 (stereo not drawn),26.8%
9,COc1ccc(OCc2nc(C(=O)N3CCCNC(=O)C3)co2)cc1,53.6%
10,CSC(C)C(=O)NS(=O)(=O)c1ccc(F)c(C(F)(F)F)c1 (stereo not drawn),25%
11,CC(O)Cc1cn(CC2CCN(C3CCSCC3)CC2)nn1 (stereo not drawn),57.8%
12,c1ccc(C2CCCN(Cc3cc4n(n3)CCNC4)CC2)cc1 (stereo not drawn),18.4%
13,Cn1cc(C2CCCN2C(=O)CCn2c(=O)oc3ccccc32)cn1 (stereo not drawn),-13.7%
14,Cn1cnc(S(=O)(=O)N2CCCc3cccc(F)c32)c1Cl,39.7%
15,Cc1ccc(CC(=O)N2Cc3nccn3CC(CN(C)C)C2)cc1 (stereo not drawn),10.1%
16,N#Cc1ccc(C(=O)O)nc1C=Cc1cccc(F)c1,-23.2%
17,CCc1noc(C(C)N2CCN(CC)CC2)n1 (stereo not drawn),-54.6%
18,Cc1noc(C)c1C(=O)NCc1ccc(N2CCC(C)CC2)nc1,74.9%
19,CC(C)CCn1nc(CNc2ccc(Br)cc2)nc1O,44.9%
20,COc1cccc(CN2C[C@@H]3COC[C@]3(COc3cccnc3)C2)c1,67.2%
21,CNC(=O)[C@@H](C)NC(=O)c1cc(-c2ccc(F)cc2)c(C)s1,12.4%
22,CN(Cc1nc2ccccc2c(=O)[nH]1)C[C@@H]1CCCN2CCCC[C@H]12,42.6%

row,Compound,INHIBITION
1,Cc1nc(CN2CCCN(C(=O)c3sccc3C#N)CC2)cs1,-27.8%
2,CC(C)Nc1nc2c(c(NC3CC3)n1)CN(C(=O)c1ccnnc1)CC2,65.9%
3,COc1ccc(CCNC(=O)C(C)Nc2ccc(C)c(C)c2)cc1 (stereo not drawn),58.5%
4,COCc1cc(N2CCOC(c3ccc(Cl)c(Cl)c3)C2)ncn1 (stereo not drawn),63.1%
5,CC(NC(=O)OC(C)(C)C)c1nnc(S(=O)(=O)Cc2ccc(Cl)cc2)o1 (stereo not drawn),-19.1%
6,Cc1nn(CC(C)C)c(N(C)C)c1CNCc1cccnc1N(C)C,43.7%
7,O=C(NCCN1CCCCC1)c1ccoc1,16.1%
8,O=C(C1=CCCC1)N1C[C@@H]2COC[C@]2(COc2ncccc2F)C1,16.8%
9,Cc1cc(N2CCOC(c3ccc(N(C)C)cn3)C2)nc(N)n1 (stereo not drawn),-0.6%
10,COc1ccnc(N2CCCN(Cc3ncc(C(C)C)o3)CC2)n1,9.76%
11,CC(=O)N(Cc1noc(C2CC2)n1)C1CCN(Cc2ccccc2)C1 (stereo not drawn),-6.44%
12,O=C(NCCN1CCCCCC1)c1coc(COc2ccc(F)cc2)n1,7.15%
13,Cn1ccnc1CN1CCCN(C(=O)c2ccc3ccccc3c2)CC1,27.8%
14,CS(=O)(=O)NC[C@H]1Cn2c(-c3ccccc3)cnc2CO1,25.3%
15,CCc1nc(CN2CCCN(Cc3cnn(C)c3)CC2)no1,35.5%
16,COc1cccc(CC(=O)N2CCC(c3ccn4nccc4n3)CC2)c1,23.9%
17,CC(C)OCCN(C)C(C)c1cccc(S(N)(=O)=O)c1 (stereo not drawn),26.3%
18,CNC(=O)c1cn[nH]c1C1(C)CCCN(Cc2nccn2C(C)C)C1 (stereo not drawn),46%
19,CN(C[C@@H]1CCC[C@@H]2CN(Cc3cccnc3)C[C@@H]21)C1CC1,-5.63%
20,CNc1nc2c(s1)C(c1c(Cl)cccc1Cl)CC(=O)N2 (stereo not drawn),15%
21,CC(C)CCN1CCC2(CC1)NCc1ccccc1NC2=O,25.9%
22,COc1ccc(OC)c(-n2nnnc2SCC2CCCCO2)c1 (stereo not drawn),20.9%

row,Compound,INHIBITION
1,CC(C)N1CCCC1c1csc(N)n1 (stereo not drawn),16.8%
2,CCCN(Cc1ccccc1)Cn1nc(C)c2c(C)onc2c1=O,49.9%
3,Cc1cccnc1NC(=O)N(CCO)Cc1ccsc1,-6.75%
4,Cc1cnc(CN(C)C2CCN(CCCc3cnn(C)c3)C2)o1 (stereo not drawn),48.2%
5,O=C(Cc1ccsc1)N1CCCC2(COCCN(CC3CC3)C2)C1 (stereo not drawn),-14.3%
6,COc1ccc(Br)cc1SCCC(N)=O,16.1%
7,Cc1ncsc1CN1CC[C@H]2C(=O)N(c3ccccc3)CCO[C@H]2C1,23.3%
8,CCCN1CCC(Nc2cc(-c3ccccc3)ccc2OC)CC1,78.9%
9,CC(C)C(NC(=O)Cn1ccc(=O)n(C)c1=O)c1ccc(F)cc1 (stereo not drawn),53.8%
10,Cc1ccccc1CSc1nc(N)cc(N2CC[C@@H](O)C2)n1,42.1%
11,CN(C(=O)c1ccc(S(=O)(=O)NC(C)(C)C)cc1)C1(C#N)CCC1,50.4%
12,COc1nn(C)cc1C(=O)NCC1(O)CCc2ccccc2C1 (stereo not drawn),36.5%
13,Cc1ncsc1CN1C[C@@H]2CCCO[C@@H]2[C@H](Nc2ccccn2)C1,34.2%
14,Cc1noc(C)c1CCC(=O)Nc1ccn(C)n1,71.2%
15,O=C(CCN1CCCCO1)N1CC[C@H](O)[C@@H](O)C1,28.7%
16,O=C(CCN1CCN(c2ccc3nncn3n2)CC1)NC1CCCC1,-51.5%
17,COCc1ccc(C(=O)N2CCC(c3cc4ncc(C)nc4[nH]3)C2)cc1 (stereo not drawn),20.8%
18,CC1CN(CC(=O)NC(=O)NCc2cccs2)CCN1CC(F)(F)F (stereo not drawn),3.03%
19,Cc1ccc(C)c(CS(=O)(=O)CC(=O)NCCCOC(C)C)c1,-2.19%
20,Cc1nc(N2CCC(C(O)c3nccn3C)CC2)c2cccnc2n1 (stereo not drawn),-11.6%
21,CC(=O)c1cnc(NCCN2CCCC2)nc1C,33.1%
22,CN(C)c1ncccc1NC(=O)C1CN(Cc2ccccc2)CCO1 (stereo not drawn),85.1%

row,Compound,INHIBITION
1,O=C(C1CC1)N1CCN(C(=O)C2CC(=O)N(c3ccccc3Br)C2)CC1 (stereo not drawn),-56.4%
2,CS(=O)(=O)NCc1nnc2n1CCN(Cc1ccccn1)C2,36.9%
3,Cn1ncc(N2CCC(CNC(=O)[C@@H](N)C3CCCCC3)CC2)cc1=O,8.53%
4,Cc1cc(C)n(CC2CN(Cc3noc(C4CC4)n3)CCO2)n1 (stereo not drawn),-37.7%
5,Fc1cccnc1OC[C@@]12CCO[C@@H]1CCN(CC1CCOCC1)C2,-17.7%
6,CC(NC(=O)CNc1cc2c(cc1Cl)OCCO2)c1ccco1 (stereo not drawn),-10.3%
7,O=C(NCc1cccnc1N1CCCCC1)c1ccc2c(c1)OCO2,-1.85%
8,CN(C)C(=O)N[C@H]1CN(Cc2ccc3c(c2)OCO3)[C@@H]2CCCO[C@H]12,27.2%
9,CCCN1CCCN(S(=O)(=O)c2cnc3onc(C)c3c2)CC1,56.7%
10,CCc1ncnc2c1CCN(CC(=O)N(C)C)CC2,30.3%
11,Cc1cc(-c2cc3nc(C)c(C)c(NCC4COCCO4)n3n2)no1 (stereo not drawn),8.57%
12,CNCc1n[nH]c(=O)n1-c1ccccc1Oc1ccccc1,-107%
13,c1csc(N2CCN(Cc3cc4n(n3)CCNC4)CC2)n1,-90.8%
14,Cc1ccc(CN2C[C@@H]3COC[C@@H](CC(=O)N4CCOCC4)[C@@H]3C2)s1,-3.52%
15,COCC(C)NC(=O)CN1CCC(C)CC1 (stereo not drawn),18.4%
16,COc1ccc(C(=O)NCCCNc2ccc(C(F)(F)F)cn2)cc1,34.15%
17,O=C1CCCN1Cc1nnn2c1CN(c1cccnc1)CCC2,6.67%
18,O=C(CC1CCN(c2cccnn2)CC1)NC1CCOCC1,3.48%
19,COC(=O)[C@H](C)NC(=O)c1cc(-c2cccc(Cl)c2)no1,3.16%
20,CC(=O)N1CCC(NS(=O)(=O)c2cccnc2)CC1,69.3%
